Test results: the supplement of paper PMC11219838
A number with no mark means an inactive call.

Legend:
Details in all cases: 60 µM; 5 days; temperature: 20 °C
Meloidogyne hapla J2 = test: proportion of mobile M. hapla J2 relative to DMSO control (fraction of DMSO control); higher = more viable, less nematicidal, active = 0.7 or less
Outline: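 About 25 M. hapla J2 were placed in each well of a 96-well plate in distilled water, and compound was pinned in to a final 60 µM with 0.6% v/v DMSO. The sealed plates were shaken at 200 rpm at 20 °C for 5 days, after which 2 µL of 1 M NaOH went into each well. Mobility was then scored under the microscope and divided by the mean value from DMSO-only wells on the same plate. Each plate held eight such DMSO wells, and two biological replicates were averaged.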

[1] = system: Caenorhabditis elegans dauer (daf-2(e1370)); test: proportion of mobile C. elegans dauer larvae relative to DMSO control (fraction of DMSO control); higher = more viable, less nematicidal, active = 0.63 or less; extreme values may be limits of the assay
Outline: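 Compound was added by pinning to 60 µM final, giving 0.6% v/v DMSO, in 96-well plates containing about 20 C. elegans dauers per well in liquid NGM. These dauers came from synchronized larvae held on MYOB plates with E. coli OP50 for 48 h at 25 °C. Plates were sealed and shaken at 200 rpm at 20 °C for 5 days. Under a dissection microscope, the proportion of mobile worms was scored relative to DMSO wells, and two biological replicates were averaged.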

Ditylenchus dipsaci = test: proportion of mobile D. dipsaci (mixed stage) relative to DMSO control (fraction of DMSO control); higher = more viable, less nematicidal, active = 0.86 or less; extreme values may be limits of the assay
Outline: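 Ditylenchus dipsaci nematodes were cultured on pea plants in Gamborg B-5 agar, then extracted into water through a filter funnel, and roughly 20 worms in distilled water were placed in each well of a 96-well plate. Compound was pinned in to a final concentration of 60 µM (0.6% v/v DMSO), and the sealed plates were shaken at 200 rpm for 5 days at 20 °C. Mobile worms were counted under the microscope after 2 µL of 1 M NaOH was added. Mobility is given relative to DMSO controls as the mean of two biological replicates.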

| Compound | proportion of mobile M. hapla J2 (Meloidogyne hapla J2) | proportion of mobile C. elegans dauer larvae [1] | proportion of mobile D. dipsaci (Ditylenchus dipsaci) |
| --- | --- | --- | --- |
| Fc1ccc(OCc2nc(-c3ccc(Br)cc3)no2)cc1 | 0.95 | 1 | 1 |
| O=C(CSc1nnc(-c2ccc(Cl)cc2Cl)o1)Nc1ccccn1 | 0.838 | 1 | 1 |
| Cc1ccc(-c2nnc(SCc3c(C)cc(C)cc3C)o2)cc1 | 0.926 | 1 | 1 |
| Cn1cc(C(=O)CSc2nnc(-c3ccccc3)o2)c2ccccc21 | 1.01 | 1 | 1 |
| COc1ccc(-c2nnc(SCC(=O)Nc3ccc(C)cc3Br)o2)cc1 | 1.01 | 1 | 1 |
| Cc1ccccc1-c1noc(CSc2nc3ccccc3[nH]2)n1 | 0.918 | 1 | 1 |
| Cc1cccc(-c2noc(COc3cc(C)ccc3C)n2)c1 | 1.04 | 1 | 1 |
| COc1ccc(-c2nnc(SCC(=O)Nc3ccc(Cl)c(Br)c3)o2)cc1 | 0.933 | 1 | 1 |
| Cc1ccc(-c2noc(C3CCCCC3)n2)cc1 | 1.05 | 1 | 1 |
| Cc1ccc(-c2nnc(SCc3ccccc3)o2)cc1 | 0.256 (active) | 0.371 (active) | 0.889 |
| COc1ccc(OCc2nc(-c3cccc(Br)c3)no2)cc1 | 1 | 1 | 1 |
| Cc1[nH]c2ccc(-c3nnc(SCC(=O)NCc4ccc(F)cc4)o3)cc2c1C | 0.865 | 1 | 1 |
| COc1nc(-c2ccc(Cl)cc2)ccc1-c1noc(C)n1 | 1.03 | 1 | 1 |
| Brc1cccc(-c2nc(-c3cccnc3)no2)c1 | 1.01 | 1 | 1 |
| COc1ccccc1-c1nnc(SCC(=O)Nc2ccccc2Cl)o1 | 0.973 | 1 | 1 |
| Clc1ccccc1-c1noc(-c2ccncc2)n1 | 0.953 | 1 | 1 |
| O=C(CSc1nnc(-c2ccc(Br)cc2)o1)Nc1nccs1 | 1.01 | 1 | 1 |

| Compound | proportion of mobile M. hapla J2 (Meloidogyne hapla J2) | proportion of mobile C. elegans dauer larvae [1] | proportion of mobile D. dipsaci (Ditylenchus dipsaci) |
| --- | --- | --- | --- |
| COc1ccc(-c2noc(-c3ccccc3Cl)n2)cc1 | 0.885 | 1 | 1 |
| Brc1ccccc1-c1nc(-c2ccccc2)no1 | 1.04 | 0.676 | 1 |
| Cc1cc(OCc2nc(-c3ccccc3)no2)ccc1Br | 0.932 | 1 | 1 |
| Cc1ccc(SCc2nc(-c3cccc(C)c3)no2)cc1 | 1.01 | 1 | 1 |
| Cc1ccc(-c2nnc(SCC(=O)Nc3ccc(Br)c(C)c3C)o2)cc1 | 1.03 | 1 | 1 |
| CCOC(=O)c1sc(NC(=O)CSc2nnc(-c3ccc(Cl)cc3)o2)c(C(=O)OCC)c1C | 0.906 | 1 | 1 |
| CN(C)C(=O)c1ccccc1-c1nc(-c2ccc(Cl)cc2)no1 | 0.963 | 1 | 1 |
| COc1ccccc1-c1nnc(SCc2ccccc2C)o1 | 0.929 | 1 | 1 |
| Cc1ccc(SC(C)c2nc(-c3cccnc3)no2)cc1 (centres undefined) | 0.874 | 1 | 1 |
| O=C(CSc1nnc(-c2cccc(Cl)c2)o1)Nc1ccccc1 | 0.813 | 1 | 1 |
| COc1ccc(-c2nnc(SCc3ccc(Cl)cc3Cl)o2)cc1 | 1.04 | 1 | 1 |
| Clc1cccc(OCc2nc(-c3cccs3)no2)c1 | 0.942 | 0.5 (active) | 1 |
| Cc1cc(C)c(C)c(OCc2nc(-c3ccccc3)no2)c1 | 0.95 | 1 | 1 |
| Cc1cccc(-c2noc(-c3ccc(C)c(Cl)c3)n2)c1 | 1.01 | 1 | 1 |
| O=C(CSc1nnc(-c2cccc(F)c2)o1)Nc1ccccc1C(=O)c1ccccc1 | 0.889 | 1 | 1 |
| Cc1ccc(-c2noc(-c3ccc(C)cc3)n2)cc1 | 1.01 | 0.881 | 1 |
